Results as given in PubChem BioAssay AID2111 (National Center for Advancing Translational Sciences (NCATS), 2009).
Where “and” joins values, the source holds several entries; their conditions need not be identical. Equal entries are not always repeated. Calls of active or inactive are those of the source. Calls follow the shape of the dose curve; as a rule, active = well fitted curve in either direction with a large enough effect; inconclusive = small, poorly fitted or top-dose-only effect; inactive = no such curve, though single readings can be large or run the other way.

The compounds below were run against Lysosomal alpha-glucosidase (Homo sapiens) (UniProt P10253) (assay: Confirmation of Inhibitors and Activators of Human alpha-Glucosidase From Spleen Homogenate Using an Alternate Red Fluorescent Susbtrate). Conditions: resorufin-glucoside fluorescence; series mostly up to 62.8 µM.
From the text: NIH Chemical Genomics Center [NCGC] NIH Molecular Libraries Probe Production centers Network [MLPCN] MLPCN Grant: 1R03MH084841-01 Assay Submitter (PI): Wei Zheng NCGC Assay Overview: Alpha-glucosidase is responsible for hydrolysis of terminal, non-reducing 1,4-linked alpha-D-glucose residues with release of alpha-D-glucose. It is a lysosomal hydrolase that is required for the degradation of a small percentage (1-3%) of cellular glycogen in human. Deficiency of this enzyme results in glycogen-storage disease type II (GSDII), also referred to as Pompe disease, an autosomal recessive disorder. Structurally normal glycogen is accumulated in lysosomes and cytoplasm in affected patients, primarily in muscle tissues. Excessive glycogen storage within lysosomes may interrupt normal functioning of other organelles and leads to cellular injury. In turn, this leads to enlargement and dysfunction of the entire organ involved (eg, cardiomyopathy and muscle weakness). It has reported that the improper folding and trafficking of alpha-glucosidase resultinged from the genetic mutations may account for a significant number of Pomrope patients. […] We optimized this alpha-glucosidase assay in 1536-well plate format for identifying the novel small molecule inhibitors with the structures other than the sugar analogs in order to develop the new pharmacological chaperones. In particular, this assay is directed towards discovering compounds active in a more natural setting, tissue homogenate, that may have been missed by screens of the purified enzyme under more stringent conditions. This assay attempted to confirm hits from the primary screening using an alternate fluor than the primary screen used.
NCGC Assay Protocol Summary: This is a fluorogenic enzyme assay with Resorufin-alpha-D-glucopyranoside as the substrate and human spleen homogenate containing alpha-glucosidase as the enzyme preparation. Upon hydrolysis of this fluorogenic substrate, the resulting product, resorufin (which excites at 573 nm and emits at 610 nm) can be detected by a fluorescence plate reader. Data were normalized to the controls for basal activity (without enzyme) and 100% activity (with enzyme). The AC50 values were determined from concentration-response data modeled with the standard Hill equation. Assay buffer: 50 mM citric acid (titrated with potassium phosphate to pH 5.0), 0.01% Tween-20 (pH 5.0 is an optimal condition for this enzyme assay) 1536-well assay protocol for the alpha-glucosidase from human spleen homogenate: (1) Add 2 ul/well spleen homogenate (1 ug) (2) Add 23 nL compounds in DMSO solution. The final titration was 0.5 nM to 58 uM. (3) Add 2 ul of substrate (1 mM final) (4) Incubate at 37 C for 40 min (5) Add 2 ul stop solution (1M NaOH and 1M Glycine mixture, pH 10) (6) Detect the assay plate in a ViewLux plate reader (PerkinElmer) with […]. Keywords: Alpha-glucosidase, Pompe Disease, pharmacological chaperone, chaperone therapy, high throughput screening, alpha-glucosidase inhibitor, MLSMR, MLSCN, NIH Roadmap, qHTS and NCGC
`O=c1[nH]cc(CCc2ccccc2)c2ncncc12` was tested, and the Potency was “inactive”. `O=S(=O)(c1ccc(Cl)cc1)N1CCN(c2nc(-c3cccs3)nc3ccccc23)CC1` was tested, and the Potency was “inactive”. For `COc1ccc(C#Cc2c[nH]c(=O)c3cncnc23)cc1OC`, the Potency was “inactive”. In the case of `OCCNc1nc(-c2cccs2)nc2ccccc12`, the Potency is reported as “inactive”. In the case of `O=c1[nH]cc(C#Cc2ccccc2)c2ncncc12`, the Potency is reported as “inactive”. For `COc1ccc(CCn2c3c(c(=O)[nH]c2=S)CN(C(C)C)CN3)cc1OC`, the Potency was 12.6 µM (active). For `CCCCN1C[C@H](O)[C@@H](O)[C@H](O)[C@H]1CO`, the Potency was “inactive”. `Cc1ccc(S(=O)(=O)N2CCN(C(=O)N(c3ccccc3)c3ccccc3)CC2)cc1` was tested, and the Potency was “inactive”. In the case of `CCCN1CNc2c(c(=O)[nH]c(=S)n2CCc2ccccc2Cl)C1`, the Potency is reported as 11.2 µM (active). With `CCCN1CNc2c(c(=O)[nH]c(=S)n2CCc2ccc(Cl)cc2)C1` the Potency was 11.2 µM (active). `CCCN1CNc2c(c(=O)[nH]c(=S)n2CCc2cccc(OC)c2OC)C1` was tested, and the Potency was 15.8 µM (active). `CCCN1CNc2c(c(=O)[nH]c(=O)n2CCc2ccc(OC)c(OC)c2)C1` was tested, and the Potency was 15.8 µM (active). In the case of `CC(=O)c1ccc(N2CCN(S(=O)(=O)c3ccc4c(c3)CC(C)N4C(C)=O)CC2)cc1` (stereo not given), the Potency is reported as “inactive”. With `c1csc(-c2nc(NCC3CCCO3)c3ccccc3n2)c1` (stereo not given) the Potency was “inactive”. For `CC(=O)c1ccc(N2CCN(S(=O)(=O)c3ccc4c(c3)OCC(=O)N4)CC2)cc1`, the Potency was “inactive”. `Cc1ccc(N2CCN(S(=O)(=O)c3ccc4c(c3)CC(=O)N4)CC2)cc1` was tested, and the Potency was “inactive”. With `CC(=O)c1ccc(N2CCN(C(=O)c3ccc4c(c3)CCC(=O)N4)CC2)cc1` the Potency was “inactive”. In the case of `CC(=O)c1ccc(N2CCN(S(=O)(=O)c3ccc4[nH]c(=O)oc4c3)CC2)cc1`, the Potency is reported as “inactive”. With `CCCN1CNc2c(c(=O)[nH]c(=S)n2CCc2cccc(C)c2)C1` the Potency was 15.8 µM (active). With `CC(=O)c1ccc(N2CCN(S(=O)(=O)c3ccc4c(c3)C(Cl)(Cl)C(=O)N4)CC2)cc1` the Potency was 20.6 µM [inhibitor] (active) and 32.6 µM [inhibitor] (active). For `CC(=O)c1ccc(N2CCN(S(=O)(=O)c3ccc4c(c3)oc(=O)n4C)CC2)cc1`, the Potency was “inactive”. In the case of `COc1ccc(CCn2c3c(c(=O)[nH]c2=S)CN(Cc2ccccc2)CN3)cc1OC`, the Potency is reported as 7.94 µM (active). `CC(=O)N1CCN(S(=O)(=O)c2ccc3c(c2)CC(=O)N3)CC1` was tested, and the Potency was 14.9 µM [inhibitor] (active). `N#Cc1ccc(N2CCN(S(=O)(=O)c3ccc4c(c3)CC(=O)N4)CC2)cc1` was tested, and the Potency was 1.63 µM [inhibitor] (active). With `CCCN1CNc2c(c(=O)[nH]c(=S)n2Cc2ccc(OC)c(OC)c2)C1` the Potency was 5.01 µM (active). `COc1ccc(CCn2c(=S)[nH]c(=O)c3nccnc32)cc1OC` was tested, and the Potency was “inactive”. `CCCN1CNc2c(c(=O)[nH]c(=S)n2CCc2c(C)cccc2C)C1` was tested, and the Potency was 2.82 µM (active). `CCCN1CNc2c(c(=O)[nH]c(=S)n2CCC(C)C)C1` was tested, and the Potency was “inactive”. With `CCCN1CNc2c(c(=O)[nH]c(=S)n2CCc2ccccc2OC)C1` the Potency was 14.1 µM (active). With `CCCN1CNc2c(c(=O)[nH]c(=S)n2CCc2ccc(OCC)c(OCC)c2)C1` the Potency was 7.94 µM (active). With `O=C1Cc2cc(S(=O)(=O)N3CCN(c4ccc([N+](=O)[O-])cc4)CC3)ccc2N1` the Potency was 5.8 µM [inhibitor] (active). `CCCN1CNc2c(c(=O)[nH]c(=S)n2CCc2c(OC)cccc2OC)C1` was tested, and the Potency was 35.5 µM (active). `CCCN1CNc2c(c(=O)[nH]c(=S)n2CCc2ccc(C)cc2C)C1` was tested, and the Potency was 11.2 µM (active). For `CCCN1CNc2c(c(=O)[nH]c(=S)n2CCc2cc(C)cc(C)c2)C1`, the Potency was 4.47 µM (active). With `O=C1Cc2cc(S(=O)(=O)N3CCN(c4cccc(C(F)(F)F)c4)CC3)ccc2N1` the Potency was 8.41 µM [inhibitor] (active). `CCCN1CNc2c(c(=O)[nH]c(=S)n2CCc2ccc(Cl)c(Cl)c2)C1` was tested, and the Potency was 8.91 µM (active). With `CCCN1CNc2c(c(=O)[nH]c(=S)n2CCc2cccc(Cl)c2)C1` the Potency was 15.8 µM (active). With `CC(=O)Nc1ccc(S(=O)(=O)N2CCN(c3ccc(C(C)=O)cc3)CC2)cc1` the Potency was “inactive”. `O=C1Cc2cc(S(=O)(=O)N3CCN(c4ccc(CO)cc4)CC3)ccc2N1` was tested, and the Potency was 13 µM [inhibitor] (active). `CC(=O)c1ccc(N2CCN(S(=O)(=O)c3ccc4c(c3)CCCC(=O)N4)CC2)cc1` was tested, and the Potency was “inactive”.
